Data published in PubChem BioAssay (NCI).
About 83,000 compounds went through this panel and 20% of them were active in at least one assay; those are over-represented in the sample as a whole.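 96-well plates, one dose, 48 hours. Percent growth reported; active if below 10.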 Unmarked numbers belong to inactive results. Active and inactive are the calls of the source.

Experiments:
Experiment in all cases: NCI-60 one-dose screen, 48 h (100 = growth as untreated, 0 = no growth, -100 = all killed)
Conditions in all cases: 10 µM unless noted
NCI-H23 lung = tested on: NCI-H23 lung
NCI-H226 lung = tested on: NCI-H226 lung
NCI-H322M lung = tested on: NCI-H322M lung
HOP-62 NSCLC = tested on: HOP-62 NSCLC
NCI-H460 lung = tested on: NCI-H460 lung
HOP-92 NSCLC = tested on: HOP-92 NSCLC
NCI-H522 lung = tested on: NCI-H522 lung
A549/ATCC NSCLC = tested on: A549/ATCC NSCLC
786-0 renal = tested on: 786-0 renal
COLO 205 colon = tested on: COLO 205 colon
DU-145 prostate = tested on: DU-145 prostate
K-562 leukemia = tested on: K-562 leukemia
MALME-3M melanoma = tested on: MALME-3M melanoma
MDA-MB-231 breast = tested on: MDA-MB-231 breast
RXF 393 renal = tested on: RXF 393 renal
SF-268 CNS = tested on: SF-268 CNS
SF-295 CNS = tested on: SF-295 CNS
SF-539 CNS = tested on: SF-539 CNS
UACC-257 melanoma = tested on: UACC-257 melanoma
M14 melanoma = tested on: M14 melanoma

| Structure (SMILES) | growth (NCI-H23 lung) | growth (NCI-H226 lung) | growth (NCI-H322M lung) | growth (HOP-62 NSCLC) [%] | growth (NCI-H460 lung) | growth (HOP-92 NSCLC) | growth (NCI-H522 lung) | growth (A549/ATCC NSCLC) | growth (786-0 renal) | growth (COLO 205 colon) | growth (DU-145 prostate) | growth (K-562 leukemia) | growth (MALME-3M melanoma) | growth (MDA-MB-231 breast) | growth (RXF 393 renal) | growth (SF-268 CNS) | growth (SF-295 CNS) [%] | growth (SF-539 CNS) | growth (UACC-257 melanoma) [%] | growth (M14 melanoma) |
| --- | --- | --- | --- | --- | --- | --- | --- | --- | --- | --- | --- | --- | --- | --- | --- | --- | --- | --- | --- | --- |
| CC(=O)c1c2c(c3ccc4c5ccccc5ccc4n13)C(=O)c1ccccc1C2=O | 68.4% | 54.8% | 92.9% | 70.7 | 28% | 94.9% | 91.9% | 84.1% | 78.5% | 99.8% | 102% | 103% | -49.5% (active) | 77.3% | 59.6% | 98% | 92.5 | 77.6% | 97.5 | 65.7% |
| Fc1ccc(N2CC(Cn3c(C(F)(F)F)cc4c(Cl)ncnc43)C2)c(F)c1 | -76% (active) | 116% | 45.7% | 46.8 | -72.9% (active) | -7.85% (active) | 9.73% (active) | 108% | 79.2% | 65% | -6.58% (active) | -57% (active) | 89.7% | -81.9% (active) | -51.1% (active) | -42% (active) | 87.8 | 50.2% | 11.4 | -60.9% (active) |
| O=C1Nc2cc(-c3ccc(NS(=O)(=O)c4ccc(F)c(Cl)c4)cc3)ccc2/C1=C/c1ccc[nH]1 | -25.5% (active) | 37% | 26.4% | 27.2 | -10.6% (active) | 37.2% | 6.92% (active) | 3.71% (active) | 35.6% | 35.4% | 20% | 17.3% | 50.3% | -6.71% (active) | 29.5% | 60.1% | 53.6 | -34.8% (active) | 29.7 | 48.4% |
| FC(F)(F)CN1CCN(CCn2c(C(F)(F)F)cc3c(Cl)ncnc32)CC1 | 16.5% | 86.7% | -22.9% (active) | 40.2 | -41.2% (active) | 72.2% | -79.3% (active) | 98.8% | 84.6% | 70.5% | 30.9% | -20.3% (active) | 77.3% | -35.6% (active) | 59.7% | -18.5% (active) | 67.1 | 66.6% | 45.7 | -66.7% (active) |
| O=Cc1cncc(-c2ccc3ncnc(N4CCc5cc(F)c(Cl)cc54)c3c2)c1 | 44.6% | 10.8% | 0.287% (active) | 51.9 | 25.2% | -4.62% (active) | 59% | 21.6% | 18% | 99.7% | 22.5% | 35.5% | 23.7% | 28.2% | -7.23% (active) | 42.1% | 19.2 | 25.8% | 59.1 | 48.6% |
| COC(=O)c1cc(C(=O)C(C)(C)C)n2c3ccccc3c3ccccc3c12 | 92.4% | 100% | 102% | 132 | 106% | 63.2% | 103% | 115% | 93% | 112% | 97.4% | 77.1% | 109% | 79.4% | 91.3% | 103% | 93.5 | 96.7% | 117 | 96.7% |
| COc1ccc2ccccc2c1/C=C1\SC(=Nc2ccc(O)cc2)NC1=O | 19.3% | -5.11% (active) | 32.7% | 23.8 | 11.1% | 18.3% | -24% (active) | 11.5% | 17.7% | -22.2% (active) | 35.2% | 7.49% (active) | 30.1% | 15.1% | -1.11% (active) | 37.9% | 10.7 | -21.7% (active) | 37.8 | 6.7% (active) |
| CC(=O)c1ccc2c(N)c(C(=O)Nc3ccc(C(F)(F)F)cc3)sc2n1 | 41.7% | 59.1% | 83.2% | 58.6 | 72.8% | 67.1% | 59.8% | 78.5% | 78.1% | 83.4% | 82.2% | 20% | 26.4% | 68.3% | 85.8% | 85.2% | 38.1 | 71.1% | 59.5 | 58.3% |
| C/C(=N/O)c1ccc(NC(=O)CSc2nnc(-c3ccc4nc(-c5ccc(Cl)cc5)[nH]c4c3)o2)cc1 | -18.9% (active) | 110% | 55.8% | 20.2 | 12.2% | 88.7% | -16.3% (active) | 31.8% | -59.9% (active) | 122% | 44.3% | 19.4% | -4.58% (active) | 36% | -40.6% (active) | 70.8% | 97.6 | 43% | 97.4 | 22.2% |
| COc1ccc2[nH]c(O)c(N=NC(=O)c3ccc4nc(-c5ccc(Cl)cc5)[nH]c4c3)c2c1 | 65.6% | 77.5% | 85.9% | 48.9 | 101% | 73.3% | 35.3% | 113% | 90.6% | 18% | 65.6% | 41.8% | 33.4% | 23.9% | 43.4% | 27.3% | 103 | 67.6% | 100 | 59.4% |
| N#Cc1cc(-c2ccc3ncnc(N4CCc5cc(F)c(Cl)cc54)c3c2)cnc1N | 50.2% | 59.1% | 38.4% | 77.5 | 5.5% (active) | 1.74% (active) | 46% | 42% | 22.1% | 12.2% | 8.95% (active) | 37.8% | 50.6% | 28.7% | 17.9% | 46.5% | 40.1 | 35.6% | 90.2 | 36.8% |
| COc1ccc(N=Nc2c(N)nn3c(-c4ccc(OC)c(OC)c4)ccnc23)cc1 | 72.8% | 94.8% | 88.5% | 21.5 | 85.2% | 67.6% | 78.7% | 74% | 76.2% | 103% | 79.2% | 80.2% | 78.4% | 81.1% | 65.2% | 87.2% | 65.6 | 20.6% | 99.3 | 62.5% |
| COc1cc(CNC(=O)[C@]23CCC(C)(C)CC2C2=CCC4[C@@]5(C)CCC(OC(C)=O)C(C)(C)C5CC[C@@]4(C)[C@]2(C)CC3)ccc1OCc1cn(-c2ccc(Cl)cc2Cl)nn1 (stereo not given in full) | 99% | 94.8% | 94.1% | 105 | 105% | 116% | 88.9% | 93.1% | 107% | 118% | 116% | 85.5% | 99% | 88.8% | 116% | 110% | 100 | 101% | 88.6 | 98.2% |
| S=C(Nc1ccccc1)Nc1ccc(OCc2nc3ccc(Cl)cc3[nH]2)cc1 | 88% | 97.5% | 89.5% | 90.4 | 88.2% | 115% | 61.1% | 88.2% | 94.5% | 114% | 96.4% | 30.9% | 92.4% | 80% | 85.1% | 92.1% | 93.7 | 88.8% | 105 | 85% |
| Cc1ccc(C(=O)Nc2cc(-c3ccncc3)cc(C(F)(F)F)c2)cc1C#Cc1cnc2cccnn12 | 35.5% | 27.9% | 79% | 44.3 | 51.8% | 31.7% | 33.1% | 48.6% | 46.3% | 32.3% | 68.9% | 2.38% (active) | -11.8% (active) | 23.7% | 28.8% | 79.4% | 46.3 | 32.3% | 40.9 | 8.59% (active) |
